Hits are enriched below; roughly 3.1% of the tested compounds scored in any of these assays.
CASP6 VEID inh: human caspase-6 inhibitors, primary screen, biochemical, VEID-R110 fluorescence, single point, set 2; P55212; purified caspase-6, Z-VEID-R110 cleavage fluorescence; inhibition, % at 12.5 µM; 350,000 tested, 0.53% active;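 active = mean inhibition across replicates at least about 35%, with every replicate also reaching that limit, limit read from the data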
ERAP1 HTS inh: human ERAP1 aminopeptidase inhibitors, primary screen, biochemical, single point, plate reader. inhibition, % at 10.7 µM. Endoplasmic reticulum aminopeptidase 1 (Homo sapiens), Q9NZ08. 340,000 tested, 0.15% active. recombinant ERAP1, Leu-AMC fluorescence, 60 min;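 active = mean replicate inhibition of at least 30%, or all replicates individually reaching that 30% level; inactive = mean below 30% and not every replicate reaching it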
SIRT5 block: SIRT5 desuccinylase inhibitors, primary screen, biochemical, fluorescence imaging, single point, set 5; 330,000 tested, 1.1% active; Purified SirT5, succinyl-peptide AMC, trypsin-coupled fluorescence; inhibition, % at 15 µM; in the data active = inhibition above about 15%
Target sequence (Q9NXA8 whole entry, looked up): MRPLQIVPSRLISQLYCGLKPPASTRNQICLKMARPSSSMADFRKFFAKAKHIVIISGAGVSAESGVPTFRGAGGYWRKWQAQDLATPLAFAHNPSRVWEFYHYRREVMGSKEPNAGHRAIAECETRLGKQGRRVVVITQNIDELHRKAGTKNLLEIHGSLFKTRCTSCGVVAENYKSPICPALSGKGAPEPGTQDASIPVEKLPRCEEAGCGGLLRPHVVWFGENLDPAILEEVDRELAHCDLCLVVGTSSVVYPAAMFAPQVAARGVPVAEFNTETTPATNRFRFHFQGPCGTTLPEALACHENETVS
FGF22 binding: binders of human FGF22 protein, primary screen, FGF22 synaptogenesis inhibitor project, biophysical, thermal shift, single point; Fibroblast growth factor 22 (Homo sapiens), Q9HCT0; recombinant FGF22 thermal shift, SYPRO orange fluorescence; percent of sucrose octasulfate shift, DMSO zero; activity (Tm shift, normalised), % at 9.99 µM; 340,000 tested, 1.5% active; AID 651658, 2012;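 active = mean Tm shift, scaled 0 neutral to 100 positive control, at about 1.3% or above, every replicate too, limit read from the data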
Target sequence (Q9HCT0 whole entry, looked up): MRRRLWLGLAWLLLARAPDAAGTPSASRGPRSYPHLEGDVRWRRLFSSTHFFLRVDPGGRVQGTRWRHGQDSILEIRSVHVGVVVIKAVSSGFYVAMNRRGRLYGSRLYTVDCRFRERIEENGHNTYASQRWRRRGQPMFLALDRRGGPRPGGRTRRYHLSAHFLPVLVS
A number is an active result; 0 = inactive; - = not tested or not shown.

SMILES	CASP6 VEID inh	ERAP1 HTS inh	SIRT5 block	FGF22 binding
CO[C@H]1CN(C)C(=O)c2ccc(NC(=O)c3cnccn3)cc2OC[C@@H](C)N(C(=O)C2CC2)C[C@H]1C	0	0	0	0
COc1ccc(S(=O)(=O)N(C)C[C@@H]2OCCCC[C@@H](C)Oc3ccc(NS(=O)(=O)c4ccc(F)cc4)cc3C(=O)N([C@@H](C)CO)C[C@H]2C)cc1	0	0	20.8	0
CC(C)NC(=O)Nc1ccc2c(c1)C(=O)N([C@H](C)CO)C[C@@H](C)[C@H](CN(C)Cc1ccc(C(F)(F)F)cc1)O2	0	0	15.2	0
Cc1ccc(C2=NN(C(=O)CCC(=O)O)C(c3cn(-c4ccccc4)nc3-c3ccc(C)cc3)C2)cc1 (stereo not given)	0	0	0	0
Cc1noc(C)c1NC(=O)NCC[C@H]1CC[C@H](NC(=O)Nc2cccc(Cl)c2)[C@@H](CO)O1	0	0	0	0
COc1ccc(C(=O)Nc2cccnc2Sc2ccc(Cl)cc2)cc1	0	0	0	29
O=C(O)CN1C(=O)/C(=C\c2cc(Br)ccc2OCc2ccc([N+](=O)[O-])cc2)SC1=S	55	0	0	-
CCCC#Cc1ccc([C@H]2[C@H](CO)N3C(=O)CN(C(=O)c4ccccc4)C[C@@H]23)cc1	0	0	0	-
CN1CCC(=NNC(=O)C(=O)Nc2ccc(F)cc2)CC1	0	0	0	0
CC(C)NC(=O)Nc1ccc2c(c1)C(=O)N([C@@H](C)CO)C[C@H](C)[C@@H](CN(C)Cc1ccc(C(F)(F)F)cc1)OCCCC[C@H](C)O2	0	0	0	0
O=C(CN1C(=O)NC(Cc2c[nH]c3ccccc23)C1=O)Nc1ccccc1Br (stereo not given)	0	0	0	0
CN(C)CCNc1c2c(nc3ccccc13)CCC2	0	0	0	0
Cc1cccc(N2C(=O)Cc3ccccc3C2=O)c1	48.0	0	0	0
Cc1ccc2c(c1)S/C(=C/c1ccc[n+](C)c1)N2CCO	0	52.5	0	0
COc1ccc(C)cc1NC(=O)CCNC(=O)Cn1cnc2ccccc2c1=O	0	0	18	0
COc1ccc(CNC(=O)O[C@@H]2C[C@H]3C(=O)N(c4ccccc4)C(=O)[C@H]3[C@@]3(CN(S(=O)(=O)c4ccc(C)cc4)C[C@H]3C)[C@@H]2O)cc1OC	0	0	0	0
CC(C)N1CCC(N2CCN(C3CCCCCC3)CC2CCO)CC1 (stereo not given)	0	0	0	43
CC(=O)c1sc2nc(-c3ccco3)ccc2c1N	64.1	0	0	0
Cc1ccc(CNc2nc(NC(C)C)nc3ccsc23)c(C)c1	0	0	20.8	0
CCOc1ccc(C(=O)NCC(=O)OCC(=O)N2CCCC2)cc1	0	0	0	44
C/C(=C\c1ccccc1)CN1CCN(Cc2ccc(C)o2)C(CCO)C1 (stereo not given)	0	0	0	43.6
NC(=O)N/N=C/c1ccc(N2CCOCC2)s1	0	0	0	0
CC(C)CCC(C(=O)NC(C)c1ccccc1)C(=O)NC(C)c1ccccc1 (stereo not given)	0	0	0	0
O=C(N[C@H]1CC[C@H](CC(=O)N2CCCCC2)O[C@@H]1CO)c1ccccn1	-	-	0	-
O=C(C1CC1)N1CCCCN2[C@H](C1)[C@@H](c1ccc(C#CC3(O)CCCC3)cc1)[C@@H]2CO	0	0	0	0
SMILES	CASP6 VEID inh	ERAP1 HTS inh	SIRT5 block	FGF22 binding
Cn1nnnc1SCC(=O)Nc1ncc(Cl)cc1Cl	0	0	0	0
O=C(COc1ccc(Cl)cc1)NCc1nnc(SCC(=O)N2CCCCCC2)o1	0	0	0	43
CCC(=O)N1C[C@H]2[C@@H](c3ccccc31)[C@@H](CO)N2CC1CCCC1	0	0	16	0
C[C@@H]1CN([C@@H](C)CO)C(=O)c2cc(NC(=O)NC3CCCCC3)ccc2O[C@@H]1CN(C)C(=O)Nc1ccc2c(c1)OCO2	0	0	0	0
CCOC(=O)c1sc(-c2ccc(Cl)cc2)nc1O	0	-	0	-
CC(=O)N(C)c1ccc(NC(=O)Cc2cccs2)cc1	38	0	0	0
COc1ccc2c(CC(=O)NNC(=O)c3ccc(C)cc3)coc2c1	0	0	20.6	0
O=S(=O)(Nc1cccc(-c2cn3c(n2)SCC3)c1)c1ccccc1	0	46	0	0
CCn1c(C)nc2cc(C(=O)NNC(=S)Nc3ccc(Cl)cc3)ccc21	0	0	0	0
COCC(=O)Nc1ccc2c(c1)C(=O)N(C)[C@@H]1CC[C@@H](CC(=O)NC3CCCC3)O[C@@H]1CO2	-	-	-	0
COc1ccc2c3c([nH]c2c1)[C@@H](CO)N(Cc1ccccc1F)CC31CCN(CC2CC2)CC1	0	0	0	0
O=c1[nH]c(Nc2ccccc2)cc2cc(Br)ccc12	99	0	0	0
CC(C)N1C(=O)CCN(C=O)c2ccccc21	0	0	0	43.1
O=C(Nc1ccccc1C(=O)NC(Cc1ccc(O)cc1)C(=O)O)c1ccccc1 (stereo not given)	0	0	0	43.8
C[C@@H]1CCCCO[C@H](CN(C)C(=O)Nc2ccc(F)cc2)[C@H](C)CN([C@@H](C)CO)C(=O)c2cc(NC(=O)Nc3ccc4c(c3)OCO4)ccc2O1	0	0	0	0
CC(=O)[C@@H]1[C@@H]2C(=O)N(Cc3ccccc3)C(=O)[C@@H]2C2c3ccccc3C=CN21 (stereo not given in full)	61	0	0	0
C[C@H](CO)N1C[C@H](C)[C@@H](CN(C)CC2CCCCC2)Oc2ccc(NC(=O)NC3CCCCC3)cc2C1=O	0	0	0	0
O=C(O)c1ccc([N+](=O)[O-])c2c1C(=O)c1ccccc1C2=O	0	-	-	0
N#Cc1c(SCC(=O)Nc2nccs2)sc2c(O)cc(=O)[nH]c12	82	0	26	0
COCCNc1nc(-c2cc(C)n(CCc3ccc(OC)cc3)c2C)cs1	0	0	0	43
Cc1cc(C(=O)COc2ccc(C#N)cc2)c(C)n1CC1CCCO1 (stereo not given)	0	0	-	43
COc1ccc(NC(=O)Nc2ccc3c(c2)C(=O)N([C@@H](C)CO)C[C@@H](C)[C@@H](CN(C)Cc2ccc(Cl)c(Cl)c2)OCCCC[C@@H](C)O3)cc1	0	0	0	0
Cc1ccc(S(=O)(=O)N(C)C[C@H]2Oc3ccc(NC(=O)C4CCCCC4)cc3CC(=O)N([C@@H](C)CO)C[C@@H]2C)cc1	0	0	0	0
C[C@H](CO)N1C[C@H](C)[C@@H](CN(C)C(=O)NC2CCCCC2)Oc2cc(/C=C/c3ccccc3)ccc2S1(=O)=O	0	0	0	0
CCN(CC)CCCN(Cc1cc2cc3c(cc2[nH]c1=O)OCO3)C(=S)Nc1ccccc1OC	0	0	0	0
SMILES	CASP6 VEID inh	ERAP1 HTS inh	SIRT5 block	FGF22 binding
COc1cc(OC)c2c(c1O)OC(c1ccccc1)CC2=O (stereo not given)	40	0	0	0
O=C(NCC1CCCN(Cc2ccccc2F)C1)c1cccc(C(F)(F)F)c1 (stereo not given)	0	0	0	42.9
Clc1ccccc1CN1CCN(/N=C/C=C\c2ccco2)CC1	0	0	28.2	0
CC(=O)N(C)C[C@H]1Oc2ncc(-c3cccc(C#N)c3)cc2C(=O)N([C@H](C)CO)C[C@H]1C	0	0	0	0
CCC[C@H]1CC(=O)C=C(c2ccsc2)ON1C(=O)OC(C)(C)C	0	0	21.5	0
COc1cc(/C=N/NC(=O)c2cccc(NC(=O)c3ccccc3Cl)c2)ccc1O	0	0	0	0

Screening results from PubChem BioAssay.
